Bioassay records: PubChem, several laboratories
Only some compounds are listed: those with a hit (about 12% of all), similar ones and a draw of the others.
KCC2 mod – modulators of human KCC2 chloride dependent transport; Q9H2X9; KCC2 cells, thallium flux FluoZin-2 fluorescence; B-score of Tl+ flux slope (higher = more flux/activation; lower = inhibition) at 10 µM; 190,000 tested, 2.2% active; AID 1456;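 active = thallium flux slope and its plate-corrected score both differing from the plate sample mean at a set confidence after two filtering rounds, in either direction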;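 also: slope of fluorescence scaled to starting intensity during 10 to 20 s after thallium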
INS promoter inh – TRM-6 insulin promoter activity inhibition; TRM-6 cells (human fetal islet line), insulin promoter-eGFP reporter, imaging; reporter expression induced with tamoxifen; inhibition, % at 2 µM; 130,000 tested, 0.9% active; AID 1273;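 active = inhibition above the mean plus 3 SD, with well images judged a real hit on visual review, cut at about 60% in these data, passing the limit was not always enough; inconclusive = inhibition over the cutoff but images rejected on review; inactive = inhibition not above the cutoff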
WT yeast gro inh – growth inhibition of WT yeast, mitochondrial fusion screen. mitochondrial fusion phenotypic screen, WT strain. inhibition, % at 10 µM. 190,000 tested, 2.1% active. AID 1362; in the data active = inhibition above about 58%; tested in S. cerevisiae
L major viab – Leishmania major promastigote growth inhibition | Leishmania major promastigotes, resazurin fluorescence viability | inhibition, % at 10 µM | 200,000 tested, 9% active | AID 1063; in the data active = inhibition above about 50%;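 also: promastigotes grown with compound for 44 hours at 28 °C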
ROMK mod – modulators of human ROMK potassium channel | 130,000 tested, 2% active | B-score at 10 µM | P48048 | Tet-inducible ROMK, thallium flux fluorescence; actives lie on both sides;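 active = signal ratio slope over the read window, or its plate-corrected B-score, at least 3 SD from the plate mean, either direction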;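 also: B-score of the F/F0 ratio slope over 7 to 12 s after thallium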
Target sequence (P48048 whole entry, looked up): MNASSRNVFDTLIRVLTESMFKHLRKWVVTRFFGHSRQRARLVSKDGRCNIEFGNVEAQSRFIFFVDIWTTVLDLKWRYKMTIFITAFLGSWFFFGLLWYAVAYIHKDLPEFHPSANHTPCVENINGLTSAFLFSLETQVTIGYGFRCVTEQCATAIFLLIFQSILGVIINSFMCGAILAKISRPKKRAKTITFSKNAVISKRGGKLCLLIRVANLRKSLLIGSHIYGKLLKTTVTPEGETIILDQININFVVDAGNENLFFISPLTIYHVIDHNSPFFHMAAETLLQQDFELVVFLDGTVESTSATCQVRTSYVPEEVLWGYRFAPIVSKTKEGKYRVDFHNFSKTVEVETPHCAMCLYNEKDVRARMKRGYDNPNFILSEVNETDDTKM
Insulin prom up – MIN6 insulin promoter up-regulation. MIN6 insulin promoter-GFP reporter, high-content imaging; active compounds read high. z-score at 5 µM. 190,000 tested, 0.3% active;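 active = z-score above 3 at 5 µM with at least 500 cells counted in the well; inconclusive = wells under 500 cells, flagged as cytotoxic or low count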
* hit, by the source's call; ? = inconclusive; · = no result shown.

SMILES	KCC2 mod	INS promoter inh	WT yeast gro inh	L major viab	ROMK mod	Insulin prom up
Cc1nn(C)cc1NC(=O)c1nn(C)cc1[N+](=O)[O-]	-3.38	4.8	3.1	-4.1	0.472	-0.02
CS(=O)(=O)N(Cc1ccccc1)c1ccc(C(=O)N2CCN(c3cccc(Cl)c3)CC2)cc1	-1.81	-26.7	19.6	72.8*	·	-0.32
O=C(Nc1cccn(Cc2cccc(F)c2)c1=O)NC1CCCCC1	-1.74	0.0	-7.2	82.6*	-0.212	-0.02
Cn1cc(C(=O)N/N=C/C(Br)=C\c2ccccc2)ccc1=O	-0.0103	-14.3	12.5	80.4*	·	·
CN(CCO)C(=O)C1CCN(c2ncc(C(F)(F)F)cc2Cl)CC1	0.324	·	-4.7	-4.4	0.65	0.32
COc1ccc(C2CC(c3ccc([N+](=O)[O-])cc3)=NN2C(=O)c2ccccc2)cc1OC (stereo not drawn)	-0.932	·	-12.6	7.5	0.682	-1.28
COC(=O)c1ccc(-n2c(C)cc(C(=O)CSc3ccc(NC(C)=O)cc3)c2C)cc1	-1.79	-81.2	34.2	31.4	·	-0.02
COc1cc(C(=S)N2CCOCC2)cc(OC)c1OS(=O)(=O)c1ccc(NC(C)=O)cc1	0.275	13.9	-13.1	-6.6	0.97	1.34
C/C(N)=C(/C#N)C(=O)CSc1nn(-c2ccc(Cl)cc2)c(=S)s1	-0.722	-100.0	47.1	5.3	1.43	-0.19
O=C(OCC(=O)N1CCN(C(=O)c2ccco2)CC1)c1cn(-c2ccccc2)nc1-c1ccccc1	-0.29	-125.8	80.2*	2.7	·	-1.27
Cc1ccc(Nc2nnc(SC3CCOC3=O)s2)c(C)c1 (stereo not drawn)	-1.1	25.0	-5.5	0.5	0.269	·
Cc1ccc(-c2cc(-c3ccccc3Cl)[nH]n2)c(O)c1	·	?	69.3*	23.1	·	-0.13
Cc1ccc(S(=O)(=O)Nc2c(C)n(C)n(-c3ccccc3)c2=O)cc1	-0.0613	-46.1	-3.0	-9.0	0.282	-0.71
O=S(Cc1cc(Sc2ccccc2)nc(-c2ccccc2)n1)c1ccccc1 (stereo not drawn)	·	·	59.0*	15.1	0.646	-0.45
Cc1nc2nc(-c3ccc(Cl)cc3)[nH]n2c(=O)c1Cc1ccccc1	0.745	59.5	1.3	-7.8	·	-0.04
Cc1ccc(NC(=O)c2cccc(OC(F)F)c2)c(OC(F)F)c1	-0.375	-3.1	28.4	-4.2	·	-0.47
CCOC(=O)c1cc(C(=O)c2cc(F)ccc2O)coc1=N	-0.00416	-53.9	-3.9	-10.3	·	0.1
CC1CN(Cc2nc3c(c(=O)n(C)c(=O)n3C)n2CCc2ccccc2)CC(C)O1 (stereo not drawn)	-1.12	75.7*	·	4.9	0.678	·
O=c1c2ccccc2nc(CSc2nnnn2-c2ccccc2)n1-c1cccc(C(F)(F)F)c1	0.575	35.5	3.7	-4.3	0.683	0.66
CC1(C)CC(=O)c2cnn(-c3nc4ccccc4[nH]3)c2C1	·	·	5.5	7.7	·	0.56
Cc1cn(C(=O)c2ccccc2)c(=S)n1-c1ccc(Cl)cc1	0.84	21.1	10.0	84.7*	·	-0.38
O=C(O)c1cnn(-c2ccccc2)c1-n1cccc1	0.108	·	14.8	-5.5	·	0.51
Cc1ccccc1N(CC(=O)N/N=C/c1ccc(Cl)cc1)C(=O)c1ccccc1	0.245	53.3	45.1	67.5*	0.162	-0.31
Oc1c(C(c2ccccn2)N2CCC(Cc3ccccc3)CC2)cc(Cl)c2cccnc12 (stereo not drawn)	0.0121	-42.9	17.4	99.1*	·	0.57
O=P(O)(CN1CCCCCC1)CN1CCCCCC1	1.14	3.9	3.8	0.4	·	0.26
SMILES	KCC2 mod	INS promoter inh	WT yeast gro inh	L major viab	ROMK mod	Insulin prom up
Cc1ccccc1C(=O)NC(=S)Nc1ccc(S(=O)(=O)N2CCOCC2)cc1	0.235	·	6.0	-1.3	·	-0.28
CCOCCCNC(=S)NCCCNc1nc2c(C)c(C)ccc2cc1C#N	·	·	73.6*	21.1	-0.852	-0.89
Cc1ccc(C)c(S(=O)(=O)NCCCN2CCOCC2)c1	0.0367	·	20.5	35.4	0.0443	0.56
N=c1occ(C(=O)c2cc(F)ccc2O)cc1C(=O)NC1CCCCC1	-1.65	35.1	3.6	69.7*	-0.155	0.5
O=C(CCC(=O)N/N=C/c1ccccc1O)NCc1ccccc1	-0.297	15.6	-4.1	-2.9	·	0.14
COc1ccc(OC)c(Nc2nc(-c3sc(NC(=O)CC(C)C)nc3C)cs2)c1	0.59	-24.4	3.3	80.9*	·	-2.03
Cc1ccc(-n2c(N)c(C(=O)Nc3c(C)n(C)n(-c4ccccc4)c3=O)c3nc4ccccc4nc32)cc1C	-1.23	·	-6.1	79.0*	·	-0.79
CCOCCCN(C(=O)Nc1ccc(CC)cc1)C1CCN(C(C)=O)CC1	0.437	·	-13.9	-9.9	0.715	0.06
Cn1cc(CN2CCCC(C(=O)c3cc(F)ccc3F)C2)c2ccccc21 (stereo not drawn)	0.000587	·	16.9	87.9*	-1.3	-0.39
